Assay results as given in ChEMBL document CHEMBL3988442, “University of Dundee, Small-Polar-MMV Screening Library” (2021).
For some assays here: Potency and affinity values are given separately.

How the values were obtained:
Design in all cases: scale not given: direction of the effect not stated beside the values
[1] = molecular target: Protein translocase subunit SecA (Escherichia coli (strain K12)) (UniProt P10408); test: Assay to Identify E. coli SecA ATPase Inhibitors; type: functional; settings: 30 µM
[2] = molecular target: T1, Ubiquitin-activating enzyme e1, putative (Leishmania donovani (strain BPK282A1)) (UniProt E9BSI1); test: Leishmania donovani Ubiquitin Activating Enzyme (LdE1); type: functional; settings: 30 µM
T1 sequence (whole entry): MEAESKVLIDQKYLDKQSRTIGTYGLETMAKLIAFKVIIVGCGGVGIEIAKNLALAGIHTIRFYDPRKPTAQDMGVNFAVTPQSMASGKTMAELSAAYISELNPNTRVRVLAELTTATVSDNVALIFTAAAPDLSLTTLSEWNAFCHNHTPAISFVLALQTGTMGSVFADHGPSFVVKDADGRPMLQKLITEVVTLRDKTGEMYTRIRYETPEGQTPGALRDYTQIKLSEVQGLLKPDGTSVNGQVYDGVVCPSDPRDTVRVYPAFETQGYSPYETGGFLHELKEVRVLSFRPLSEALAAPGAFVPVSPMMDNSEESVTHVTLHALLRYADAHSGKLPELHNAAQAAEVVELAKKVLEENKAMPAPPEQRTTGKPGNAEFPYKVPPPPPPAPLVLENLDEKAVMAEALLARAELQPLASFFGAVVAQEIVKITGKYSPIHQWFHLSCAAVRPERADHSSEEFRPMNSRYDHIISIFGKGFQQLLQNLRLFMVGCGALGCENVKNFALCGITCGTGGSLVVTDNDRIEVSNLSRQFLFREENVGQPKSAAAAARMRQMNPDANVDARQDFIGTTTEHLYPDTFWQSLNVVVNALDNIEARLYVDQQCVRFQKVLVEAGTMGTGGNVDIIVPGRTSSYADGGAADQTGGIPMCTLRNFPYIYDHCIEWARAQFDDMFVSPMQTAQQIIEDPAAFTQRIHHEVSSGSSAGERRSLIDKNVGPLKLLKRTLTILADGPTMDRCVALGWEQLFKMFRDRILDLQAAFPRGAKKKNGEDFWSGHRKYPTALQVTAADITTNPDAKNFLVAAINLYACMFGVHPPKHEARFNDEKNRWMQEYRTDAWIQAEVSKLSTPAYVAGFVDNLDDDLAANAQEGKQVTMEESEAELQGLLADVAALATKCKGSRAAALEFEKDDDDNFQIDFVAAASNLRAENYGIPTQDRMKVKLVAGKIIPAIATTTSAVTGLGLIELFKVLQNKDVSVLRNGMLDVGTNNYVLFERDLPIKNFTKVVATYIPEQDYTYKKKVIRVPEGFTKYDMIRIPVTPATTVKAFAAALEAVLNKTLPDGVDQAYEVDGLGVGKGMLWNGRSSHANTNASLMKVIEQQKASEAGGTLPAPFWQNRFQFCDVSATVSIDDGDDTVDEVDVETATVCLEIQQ

[3] = molecular target: AMP-activated protein kinase, AMPK (Homo sapiens) (UniProt P54646+O43741+P54619+Q9UGJ0+Q9Y478+Q13131+Q9UGI9); test: AMP-dependent Kinase enzyme assay. An in vitro enzyme assay that detects ADP turnover that is directly proportional to AMPK activity. This uses naive AMPK that is activated during the assay with MK-8722; type: functional; settings: 30 µM
[4] = molecular target: Sialic acid-binding Ig-like lectin 9 (Homo sapiens) (UniProt Q9Y336); test: Hs-Siglec9 ALPHAscreen SOP 20170721; settings: 10 µM
Trypanosoma cruzi = test: Trypanosoma cruzi phosphomannomutase and mannose-1-phosphate guanylyltransferase assay; type: functional; settings: 10 µM
[5] = molecular target: T2, Arginase-2, mitochondrial (Homo sapiens) (UniProt P78540); test: in vitro enzyme assay to detect the production of urea directly proportional to the activity of Arginase II; type: functional; settings: 33.3 µM; further: in the data most compounds retested in dose-response had high values
T2 sequence (whole entry): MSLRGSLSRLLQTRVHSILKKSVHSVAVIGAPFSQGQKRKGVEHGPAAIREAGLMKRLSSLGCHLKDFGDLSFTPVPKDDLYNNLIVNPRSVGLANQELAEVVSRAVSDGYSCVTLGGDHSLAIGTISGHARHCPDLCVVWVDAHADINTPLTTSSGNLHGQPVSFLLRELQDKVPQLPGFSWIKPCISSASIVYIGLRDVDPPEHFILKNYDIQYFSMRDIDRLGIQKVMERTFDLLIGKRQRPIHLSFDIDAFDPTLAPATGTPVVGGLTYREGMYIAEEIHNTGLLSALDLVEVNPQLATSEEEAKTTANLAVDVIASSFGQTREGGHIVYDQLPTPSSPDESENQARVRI

[6] = molecular target: T3, Proteasome subunit beta (Trypanosoma cruzi) (UniProt O96673); test: Trypanosoma cruzi proteasome chymotrypsin-like activity (TcProtChymo) assay.; further: in the data most compounds retested in dose-response had high values; type: functional; settings: 9.37 µM
T3 sequence (whole entry): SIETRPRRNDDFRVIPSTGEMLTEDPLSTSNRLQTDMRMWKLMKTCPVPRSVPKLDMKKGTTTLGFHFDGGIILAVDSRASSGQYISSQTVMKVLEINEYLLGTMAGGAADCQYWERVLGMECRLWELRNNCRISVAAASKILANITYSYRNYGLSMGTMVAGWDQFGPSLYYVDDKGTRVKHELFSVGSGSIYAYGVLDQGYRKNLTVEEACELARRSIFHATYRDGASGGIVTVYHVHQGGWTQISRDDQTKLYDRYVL

Homo sapiens = organism: Homo sapiens; test: To identify inhibition of the IFN signalling (Jak-Stat) pathway via expression of an eGFP reporter gene under the control of an IFN-stimulated response element (ISRE) containing MxA promoter.; type: functional; settings: 30 µM
[7] = molecular target: T4, Tyrosyl-tRNA synthetase, putative (Trypanosoma cruzi (strain CL Brener)) (UniProt Q4DSP6); test: Trypanosoma cruzi tyrosyl tRNA synthetase (TcYRS) _High Tyrosine SOP; type: functional; settings: 30 µM; further: in the data most compounds retested in dose-response had high values
T4 sequence (whole entry): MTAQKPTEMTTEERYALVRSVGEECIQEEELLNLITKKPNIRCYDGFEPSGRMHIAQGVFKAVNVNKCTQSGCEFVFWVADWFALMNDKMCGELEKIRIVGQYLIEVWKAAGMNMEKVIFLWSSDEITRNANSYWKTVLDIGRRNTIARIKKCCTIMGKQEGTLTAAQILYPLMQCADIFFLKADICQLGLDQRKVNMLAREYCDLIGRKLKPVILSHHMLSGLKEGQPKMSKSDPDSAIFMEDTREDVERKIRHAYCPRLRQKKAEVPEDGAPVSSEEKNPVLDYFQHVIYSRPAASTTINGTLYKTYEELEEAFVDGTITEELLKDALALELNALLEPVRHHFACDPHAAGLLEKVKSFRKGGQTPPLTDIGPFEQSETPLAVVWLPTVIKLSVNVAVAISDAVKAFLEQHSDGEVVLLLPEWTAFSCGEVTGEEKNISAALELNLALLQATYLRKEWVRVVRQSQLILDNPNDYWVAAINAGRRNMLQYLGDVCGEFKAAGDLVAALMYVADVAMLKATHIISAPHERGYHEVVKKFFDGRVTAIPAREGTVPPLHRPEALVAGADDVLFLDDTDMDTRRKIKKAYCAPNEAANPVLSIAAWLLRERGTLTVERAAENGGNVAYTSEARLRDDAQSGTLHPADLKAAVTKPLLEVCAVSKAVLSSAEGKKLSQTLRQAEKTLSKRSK

[8] = molecular target: T4, Tyrosyl-tRNA synthetase, putative (Trypanosoma cruzi (strain CL Brener)); test: Trypanosoma cruzi tyrosyl tRNA synthetase (TcYRS) SOP; type: functional; settings: 30 µM
[9] = molecular target: Chromo domain-containing protein 1 (Saccharomyces cerevisiae (strain ATCC 204508 / S288c) (Baker's yeast)) (UniProt P32657); test: ScCHD-1 Enzyme Inhibition Assay; type: functional; settings: 30 µM; further: in the data most compounds retested in dose-response had high values
Chain of Chromo domain-containing protein 1 (Saccharomyces cerevisiae (strain ATCC 204508 / S288c) (Baker's yeast)) (P32657 whole entry, the tested form may be a part): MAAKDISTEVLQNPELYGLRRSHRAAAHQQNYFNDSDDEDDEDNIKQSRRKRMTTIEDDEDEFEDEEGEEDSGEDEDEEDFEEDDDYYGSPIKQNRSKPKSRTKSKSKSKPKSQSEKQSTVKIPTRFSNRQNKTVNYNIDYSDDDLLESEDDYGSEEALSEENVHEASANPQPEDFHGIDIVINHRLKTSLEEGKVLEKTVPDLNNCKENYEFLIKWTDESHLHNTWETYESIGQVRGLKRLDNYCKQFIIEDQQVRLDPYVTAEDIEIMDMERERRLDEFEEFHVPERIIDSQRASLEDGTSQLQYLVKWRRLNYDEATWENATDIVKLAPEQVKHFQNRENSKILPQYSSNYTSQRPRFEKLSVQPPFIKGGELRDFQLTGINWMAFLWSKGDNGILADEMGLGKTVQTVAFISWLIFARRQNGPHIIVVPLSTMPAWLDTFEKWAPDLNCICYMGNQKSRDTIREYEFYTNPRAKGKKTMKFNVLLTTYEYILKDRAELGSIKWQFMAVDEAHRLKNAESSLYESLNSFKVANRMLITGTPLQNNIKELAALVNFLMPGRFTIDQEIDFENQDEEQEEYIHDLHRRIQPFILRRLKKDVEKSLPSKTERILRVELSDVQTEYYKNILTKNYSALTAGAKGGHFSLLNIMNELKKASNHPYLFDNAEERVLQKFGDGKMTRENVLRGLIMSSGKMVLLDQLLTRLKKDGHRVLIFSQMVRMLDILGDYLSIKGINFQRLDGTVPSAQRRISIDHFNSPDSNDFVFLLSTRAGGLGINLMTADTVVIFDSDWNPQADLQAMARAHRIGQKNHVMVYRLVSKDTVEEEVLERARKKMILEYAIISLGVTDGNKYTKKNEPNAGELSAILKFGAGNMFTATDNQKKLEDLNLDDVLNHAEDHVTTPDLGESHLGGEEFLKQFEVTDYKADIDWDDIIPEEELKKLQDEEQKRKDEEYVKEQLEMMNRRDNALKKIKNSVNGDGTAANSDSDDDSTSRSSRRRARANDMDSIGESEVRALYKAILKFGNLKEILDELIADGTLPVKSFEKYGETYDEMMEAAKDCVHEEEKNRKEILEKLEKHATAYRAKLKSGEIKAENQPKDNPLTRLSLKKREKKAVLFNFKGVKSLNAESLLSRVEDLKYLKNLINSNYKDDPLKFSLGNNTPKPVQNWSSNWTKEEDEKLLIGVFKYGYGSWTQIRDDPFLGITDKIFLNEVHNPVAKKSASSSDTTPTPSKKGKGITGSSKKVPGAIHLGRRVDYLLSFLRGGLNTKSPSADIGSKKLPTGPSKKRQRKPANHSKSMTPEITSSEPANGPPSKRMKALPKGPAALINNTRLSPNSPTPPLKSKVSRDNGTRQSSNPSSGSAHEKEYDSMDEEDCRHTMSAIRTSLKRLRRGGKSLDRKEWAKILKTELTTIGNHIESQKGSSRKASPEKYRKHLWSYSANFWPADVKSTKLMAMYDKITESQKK

Chain of Sialic acid-binding Ig-like lectin 9 (Homo sapiens) (Q9Y336 whole entry): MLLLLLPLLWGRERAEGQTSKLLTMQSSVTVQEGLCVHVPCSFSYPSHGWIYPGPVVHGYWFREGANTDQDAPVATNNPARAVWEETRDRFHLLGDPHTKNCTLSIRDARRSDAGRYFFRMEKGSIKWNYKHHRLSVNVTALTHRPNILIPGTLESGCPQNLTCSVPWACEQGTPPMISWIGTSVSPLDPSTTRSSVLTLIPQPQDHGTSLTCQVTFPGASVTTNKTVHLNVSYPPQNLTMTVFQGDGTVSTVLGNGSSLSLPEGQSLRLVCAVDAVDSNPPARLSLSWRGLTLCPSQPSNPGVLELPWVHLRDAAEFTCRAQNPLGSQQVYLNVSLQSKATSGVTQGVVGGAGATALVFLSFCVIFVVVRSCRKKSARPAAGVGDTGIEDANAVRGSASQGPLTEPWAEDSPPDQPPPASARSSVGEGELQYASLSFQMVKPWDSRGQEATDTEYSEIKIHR
Chain of Protein translocase subunit SecA (Escherichia coli (strain K12)) (P10408 whole entry): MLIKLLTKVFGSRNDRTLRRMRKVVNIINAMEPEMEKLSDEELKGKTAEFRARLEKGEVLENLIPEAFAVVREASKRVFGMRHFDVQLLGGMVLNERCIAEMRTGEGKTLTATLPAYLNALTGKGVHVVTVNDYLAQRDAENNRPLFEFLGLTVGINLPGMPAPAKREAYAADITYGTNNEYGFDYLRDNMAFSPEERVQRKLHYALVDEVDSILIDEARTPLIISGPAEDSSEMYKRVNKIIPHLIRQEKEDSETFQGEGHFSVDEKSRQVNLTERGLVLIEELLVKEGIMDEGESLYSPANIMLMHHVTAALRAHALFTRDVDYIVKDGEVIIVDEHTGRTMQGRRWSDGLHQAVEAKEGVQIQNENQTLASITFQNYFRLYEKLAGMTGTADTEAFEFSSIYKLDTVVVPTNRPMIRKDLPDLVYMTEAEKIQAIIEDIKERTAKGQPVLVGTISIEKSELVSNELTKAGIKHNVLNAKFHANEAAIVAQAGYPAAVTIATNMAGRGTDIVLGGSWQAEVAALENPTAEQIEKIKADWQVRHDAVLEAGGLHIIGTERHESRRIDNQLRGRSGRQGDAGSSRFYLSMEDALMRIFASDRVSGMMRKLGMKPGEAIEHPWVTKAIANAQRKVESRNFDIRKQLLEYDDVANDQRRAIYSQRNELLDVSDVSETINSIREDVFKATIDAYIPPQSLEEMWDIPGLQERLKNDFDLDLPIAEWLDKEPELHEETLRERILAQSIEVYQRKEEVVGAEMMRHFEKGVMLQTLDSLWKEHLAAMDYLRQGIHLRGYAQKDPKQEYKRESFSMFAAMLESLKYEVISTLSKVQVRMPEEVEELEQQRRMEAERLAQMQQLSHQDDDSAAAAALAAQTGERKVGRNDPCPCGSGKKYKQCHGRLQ

Row | Structure (SMILES) | Percent Effect [1] | Percent Effect [2] | Percent Effect [3] | Percent Effect [4] | Percent Effect (Trypanosoma cruzi) | Percent Effect [5] | Percent Effect [6] | Percent Effect (Homo sapiens) | Percent Effect [7] | Percent Effect [8] | Percent Effect [9]
1 | Cc1ccc(-c2noc(CN3CCOC(CN(C)C)C3)n2)cc1F (configuration not stated) | -2.58% | -8.11% | -2.88% | 2.97% | -3.99% | -4.25% | -0.539% | 20.6% | 1.98% | -1.22% | 2.19%
2 | CCOc1ncccc1NC(=O)NCC(O)c1ccccc1OC (configuration not stated) | -2.5% | 22.8% | 4.8% | -4.05% | 4.06% | 4.94% | 9.75% | 23.4% | 3.45% | 21.5% | -7.12%
3 | CC(C)(C)OC(=O)CNC(=O)CCc1nnc(-c2ccsc2)o1 | -5.71% | 5.2% | 2.21% | 5.6% | -0.688% | 24.8% | 16.1% | 6.67% | 3.23% | 3.7% | -0.78%
4 | O=C(c1ccn(-c2cccc(F)c2)n1)N1CCCC(n2cccn2)C1 (configuration not stated) | -4.17% | 2.6% | 4.13% | 0.275% | 5.78% | -1.05% | 13.3% | 2.64% | 0% | 7.06% | -16.1%
5 | NC(=O)c1cccc(CC2CCN(C(=O)CO)C2)c1 (configuration not stated) | -1.68% | 19.2% | 10.3% | 10.6% | 3.33% | -0.909% | 15.4% | 2.47% | 4.3% | 17.5% | -3.86%
6 | CCc1nccn1C1CCCN(C(=O)Cc2n[nH]c3ccccc23)C1 (configuration not stated) | -3.99% | 3.8% | 8.48% | 8.66% | -4.62% | 3.66% | -0.858% | 1.26% | 2.08% | 15.2% | -2.38%
7 | Cc1csc(C2CCCN(C(=O)c3cnc4n[nH]c(C)c4c3)C2)n1 (configuration not stated) | -3.7% | 10.8% | -5.48% | 6.11% | 2.36% | -2% | 2.7% | 16.8% | 7.39% | 18.5% | -8.83%
8 | CCc1nc(CN2CCCC(NCc3nc4cccnc4[nH]3)C2)no1 (configuration not stated) | -0.119% | 20.2% | -9.6% | -10.5% | 2.36% | 0% | 5.98% | 11.5% | 10.3% | 16.5% | -8.46%
9 | Fc1cccnc1OC[C@@]12CCO[C@@H]1CCN(CC1CCOCC1)C2 | -3.83% | 8.11% | -6.9% | 22.7% | 4.01% | -0.744% | 14.3% | 12.2% | 6.45% | 13.6% | -9.09%
10 | Cn1cccc1C(=O)N1CCc2ncc(Cn3cccn3)n2CC1 | -5.21% | 10.7% | -0.846% | -1.04% | 2.32% | -43.2% | 0.513% | -2.01% | 2.08% | 2.5% | -3.31%
11 | Cc1cc(CN(C)C(=O)NC2CCS(=O)(=O)C2)no1 (configuration not stated) | -1.09% | 13% | -2.73% | -9.19% | 6.37% | 6.11% | 11.2% | 6.33% | 4.76% | 18.8% | -18.4%
12 | CN(C)C(=O)N1CCN(Cc2nnc(C(C)(C)C)o2)CC1 | -0.665% | -5.41% | 0.51% | 3.54% | 0% | 1.91% | 1.55% | -1.07% | -1.59% | 0% | -0.0145%
13 | O=C(O)CCc1cc2n(n1)CCCN(C(=O)c1ccc3cc[nH]c3c1)C2 | -2.97% | 16.2% | -5.19% | 10.7% | 4.05% | 10.5% | 11.9% | -2.64% | 7.94% | 17.1% | -3.38%
14 | CCc1nc(CCNC(=O)C2CCOC2)sc1C (configuration not stated) | -4.95% | 8.11% | -4.04% | 10.6% | 1.76% | 3.75% | 5.5% | 9.42% | 6.93% | 8.54% | -0.947%
15 | Cc1nccnc1CN1CCC2(CCCN(C3CCOCC3)C2=O)C1 (configuration not stated) | -2.05% | -2.74% | -4.08% | 1.19% | 2.98% | -2.79% | 12.8% | 13.9% | 5.21% | 6.17% | 0.026%
16 | c1ccc2oc(CCCN3CCOC(Cn4cccn4)C3)nc2c1 (configuration not stated) | -3.85% | 5.2% | 0.772% | 0.668% | 6.56% | -3.16% | 0.889% | 7.24% | 0% | 7.06% | 5.28%
17 | CC(CN1CCC2(CC1)c1nc[nH]c1CCN2S(C)(=O)=O)C(F)(F)F (configuration not stated) | -5.83% | 4.17% | -4.55% | 0.526% | -2.62% | -1.77% | 8.07% | -8.95% | 3.16% | 2.56% | -1.32%
18 | COCCCN(C)C1CCCN(Cc2noc(C)n2)C1 (configuration not stated) | -1.35% | 2.7% | -5.43% | 12.9% | 4.18% | -0.554% | -3.05% | 11.9% | 3.96% | 15.8% | -1.13%
19 | Cc1nn(C)c(C)c1C1CCCN1C(=O)CCc1cscn1 (configuration not stated) | -2.32% | -5.26% | -4.9% | 0.0636% | 0.467% | 0.36% | 6.18% | -8.57% | 1.48% | 1.24% | 2.83%
20 | Cc1cnn(CCNCCCOc2ccccc2)c1 | 1.02% | -21.1% | -5.54% | 5.86% | 3.27% | 1.08% | 6.85% | -25% | 6.4% | 3.7% | -0.782%
21 | Cc1ccccc1CSc1nc(N)cc(N2C[C@H](O)[C@@H](N(C)C)C2)n1 | -8.01% | 5.41% | -13.8% | 0.783% | 1.07% | 1.24% | 12.6% | 5.8% | 8.6% | 18.5% | -3.84%
22 | Cc1ccc(-c2cccc(-c3ccn(CCN4CCCC4)n3)c2)nn1 | -0.771% | -8.11% | -1.02% | 3.72% | -3.09% | 0.952% | 4.31% | 7.06% | 5.82% | 0% | 0.00646%
